HTT cytoprotect – protects HTT-Q103 PC12 cells, measured by ATP. PC12 HTT-Q103 induced, cytoprotection, ATP luminescence, 40 h. Potency, µM (series often up to 56.4 µM), inactives show cytoprotection (ATP increase), actives largely listed as activators. hit rate 0.14% among 230,000; further: % of control where 0% means no effect; nearly all actives have a fitted effect of over 45% in size
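Compounds added alongside 100 nM tebufenozide, which induces toxic Q103 huntingtin exon 1-GFP in stable PC12 cells; surviving cells quantified by luminescent ATP measurement. Medium: phenol red-free DMEM, 5% equine and 5% calf serum.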
HPGD inh – inhibitors of human 15-hydroxyprostaglandin dehydrogenase (HPGD). P15428. purified HPGD, NADH fluorescence kinetic, PGE2 substrate. Potency, µM, for inactives: at the highest dose activity change, negative = inhibition, hits mostly inhibitors. hit rate 4.3% among 150,000. AID 894; active means well fitted inhibition curve with a large enough effect, not every such curve was filed as active; inconclusive means small, poorly fitted or top-dose-only effect, or another doubt; inactive means no such curve, though single readings can be large or run the other way; further: on the % scale 0 is the no-effect control and ±100 the full control effect
Target sequence (P15428 whole entry, looked up): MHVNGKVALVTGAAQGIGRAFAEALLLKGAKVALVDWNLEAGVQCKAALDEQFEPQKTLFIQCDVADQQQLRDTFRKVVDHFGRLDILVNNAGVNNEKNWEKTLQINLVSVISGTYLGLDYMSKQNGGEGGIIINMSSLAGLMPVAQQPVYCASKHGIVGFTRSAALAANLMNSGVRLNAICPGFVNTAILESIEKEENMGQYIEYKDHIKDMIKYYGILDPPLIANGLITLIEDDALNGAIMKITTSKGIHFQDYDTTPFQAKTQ
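20 nM HPGD preincubated 15 min at room temperature with compound in 50 mM Tris-HCl pH 8, 0.01% Tween 20. Started with 1 mM NAD+ and 30 uM prostaglandin E2; NADH fluorescence (360/450 nm) read 5 times over 30-s intervals, last minus first.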
Lamin A splicing – modulators of lamin A splicing; HeLa LMNA splicing GFP/RFP minigene ratio, 48 h; Potency, µM (titrated, usually from 46.1 µM), for inactives: at the top dose ratio change, negative = inhibition, actives largely listed as inhibitors; hit rate 0.01% among 200,000; active means well fitted inhibition curve with a large enough effect in the signal ratio, with a control signal flat, not every such curve was filed as active; inconclusive means small, poorly fitted or top-dose-only effect, or effect the other way, or a change in a side signal; the % refers to the signal ratio; further: on the % scale 0 is the no-effect control and ±100 the full control effect
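S3 HeLa stable clones carrying a lamin A-EGFP splicing minigene plus DsRed2 were seeded at 600 cells/well in Opti-MEM with 2% FBS, pin-dosed and incubated 48 h at 37°C. Acumen cytometry (488 nm) gave the GFP/RFP total-intensity ratio.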
HttQ103 aggreg – inhibitors of mutant huntingtin aggregate formation in PC12 cells. hit rate 1.1% among 220,000. PC12 HttQ103-GFP aggregates, Acumen cytometry, 40 h. Potency, µM (highest dose often 46.1 µM), for the others: at the top dose activity change, negative = inhibition, actives largely listed as inhibitors; further: on the % scale 0 is the no-effect control and ±100 the full control effect; nearly all actives have a fitted effect of over 60% in size
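Aggregates are detected as GFP objects 1–25 µm with signal 6 STDEV over background in lysates of induced PC12 cells. These carry Huntingtin exon 1 with 103 glutamines fused to GFP under an ecdysone promoter; compounds titrated.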
ALDH1A1 block – ALDH1A1 (human) enzyme inhibition; Purified ALDH1A1, NADH fluorescence, propionaldehyde substrate; Potency, µM (top dose mostly 75.3 µM), inactives show at the top dose activity, negative = inhibition, hits mostly inhibitors; hit rate 7.3% among 220,000; AID 1030; active means well fitted inhibition curve with a large enough effect, not every such curve was filed as active; inconclusive means small, poorly fitted or top-dose-only effect, or another doubt; inactive means no such curve, though single readings can be large or run the other way;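 further: plate controls were no enzyme wells and a reference inhibitor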
* hit, by the source's call; ? = inconclusive; . = no result given; [ ] = remark or other dose. Hits are enriched below; roughly 8.8% of the tested compounds scored in any of these assays. Unless noted, the call rests on the fitted dose curve; in most records, active means well fitted curve in the direction sought with a large enough effect; inconclusive means small, poorly fitted or top-dose-only effect, or another doubt; inactive means no such curve, though single readings can be large; an effect the other way counts as inactive or inconclusive. Potency means the concentration at half of the fitted maximal effect.

SMILES	HTT cytoprotect	HPGD inh	Lamin A splicing	HttQ103 aggreg	ALDH1A1 block
CN1CCN(C(CNC(=O)C(=O)Nc2ccccc2)c2ccc3c(c2)OCO3)CC1 (stereo not given)	.	.	-7.5%[46 µM]	.	.
CCCCC(=O)N(Cc1nc2sc(C)c(C)c2c(=O)[nH]1)C1CCCC1	-5.6%[10 µM]	.	.	14.3%[9.22 µM]	?
Cc1ccc(-n2c(C)cc(C(=S)N3CCOCC3)c2C)cc1C	-61.7%	5.01µM*	2.0%	-12.6%	28.2µM*
CC(C)(C)C1CCC(=NNC(=O)c2cc3c(s2)CCCC3)CC1 (stereo not given)	24.8%[10 µM]	-15.8%	-16.9%	-8.1%	3.98µM*
O=C(Nc1ccccc1)C1Cc2ccccc2CN1C(=O)c1ccco1 (stereo not given)	-11.2%	-4.6%	-3.1%	-0.9%	2.4%
O=C(CC(c1ccccc1)c1cc(Br)ccc1O)N1CCCC1 (stereo not given)	-24.0%	.	.	1.7%	-13.6%
CCCn1c(N2CCN(CC(=O)Nc3ccc4c(c3)OCCO4)CC2)nc2ccccc21	-7.0%[10 µM]	-7.3%	-6.9%	-1.5%	25.1µM*
COC(=O)C1(C(=O)OC)Cc2conc2[C@H]1c1ccccc1	?	0.9%	.	.	2.1%
CCCc1cc(=O)[nH]c(SCc2cccnc2)n1	-15.1%[10 µM]	20µM*	-14.8%	-3.9%	-3.7%
Cc1cc(C)nc(SCc2ccc(C(=O)NN=C3C4CC5CC(C4)CC3C5)cc2)n1	-0.2%[10 µM]	-10.3%	-6.3%	-8.8%	3.55µM*
O=C(CNC(=S)N(Cc1ccccc1)Cc1cccnc1)NCc1ccccc1	-14.2%	.	.	-7.0%	17.8µM*
O=C(NC1=NCCS1)c1cccc(OC(F)F)c1	-2.0%[10 µM]	.	?	8.9%	8.7%
O=P1(O)Oc2c(c(-c3ccccc3)cc3ccc4ccccc4c23)-c2c(-c3ccccc3)cc3ccc4ccccc4c3c2O1	-19.5%	-23.0%	.	.	-0.9%
O=C(CSc1cn(CC(=O)N2CCCCCC2)c2ccccc12)NCC1CCCO1 (stereo not given)	-16.2%	.	.	-7.4%	-6.1%
COc1cc(/C=C\C(=O)N2CCC=CC2=O)cc(OC)c1OC	-69.3%[40.3 µM]	-5.1%	?	.	?
CC(C)(C)C(=O)Nc1cc(C(F)(F)F)ccc1N1CCOCC1	-6.2%[1.9 µM]	-8.3%	-6.4%	-6.6%	-1.4%
Cc1cccc(-n2c(-c3csc(C(C)C)c3)n[nH]c2=S)c1	-6.4%	?	-8.1%	-8.6%	15.8µM*
Cc1sc2nc(SCC(=O)C(C)(C)C)n(Cc3ccco3)c(=O)c2c1C	-49.0%	-26.1%	?	-15.7%	?
CC(=O)N1CCC2(CC1)C(C#N)=C(N)Oc1n[nH]c(CSc3ccc(C)cc3)c12	-1.1%[0.074 µM]	-1.5%	-6.6%	7.8%[9.22 µM]	10µM*
CCCCOc1cc(C[C@@H]2CNC(=O)N2)ccc1OC	-15.1%[1.9 µM]	-1.2%	.	.	-6.8%
COc1ccc(C(=O)N/N=C/c2ccccc2C(=O)O)cc1OC	4.9%[10 µM]	.	.	-26.1%[9.22 µM]	.
CCC(=O)N1CCc2cc(S(=O)(=O)NCCC(=O)N3CCc4ccccc4C3)ccc21	-92.3%	-0.7%	?	?	17.8µM*
CC(=O)[C@@]1(O)Cc2c(O)c3c(c(O)c2[C@H](O[C@H]2C[C@H](N)[C@H](O)[C@H](C)O2)C1)C(=O)c1ccccc1C3=O	-76.0%[1.9 µM]	.	.	.	.
O=C(CCCN1C(=O)CSc2ncccc21)N1CCN(Cc2ccccc2)CC1	-10.3%[10 µM]	-2.9%	-18.6%	-12.7%	22.4µM*
Cc1[nH]c2ccccc2c1[C@H]1[C@@H](CC#N)C1(C)C	6.4%[10 µM]	-25.7%	-8.5%	-2.9%	22.4µM*
SMILES	HTT cytoprotect	HPGD inh	Lamin A splicing	HttQ103 aggreg	ALDH1A1 block
CCOC(=O)c1c(C)c(C(=O)N2CCN(c3ccccc3)CC2)c(C)n1C	-14.1%	.	.	-24.3%	-3.9%
Cc1cccc(NCc2ccccc2O)c1	-10.7%	22.4µM*	-1.5%	-6.8%	-29.5%
Cc1ccc(/C(O)=C2/C(=O)C(=O)N(CCCn3ccnc3)C2c2ccccn2)cc1 (stereo not given)	0.5%	0.7%	6.4%	8.8%	5.6%
Cc1oc2c(c1C(=O)NCc1cccnc1)C(=O)c1ccccc1C2=O	-97.2%[10 µM]	.	.	3.55µM*	-0.8%
COc1ccc(C(=O)c2ccc(Cl)cc2)c2ccccc12	-4.4%[10 µM]	-6.7%	-16.6%	-25.4%	-5.5%
Cc1ccc(/C=N/c2sc(Cc3ccccc3)c(C)c2C(N)=O)o1	.	-4.6%	0.5%	-6.1%	?
COc1ccc(-c2cc(CNC(=O)CCl)on2)cc1	-41.2%	-5.9%	?	17.8µM*	?
CO[C@H]1COC(=O)C/C=C\[C@H](C)[C@@H](OC)COC(=O)[C@@H](C)NC(=O)C/C=C\[C@@H]1C	-16.4%[10 µM]	.	.	.	2.4%[13.5 µM]
Cn1cccc1/C=N/n1c(-c2ccccc2)n[nH]c1=S	-14.1%	14.1µM*	14.7%[0.0737 µM]	-5.4%	-13.7%
CCN(CC)S(=O)(=O)c1ccc(-c2nnc(SCC(C)=O)o2)cc1	2.8%	-21.0%	-2.4%	7.4%	?
Cc1ccc(NC(=O)CCNS(=O)(=O)c2cccc3nonc23)cc1Cl	-20.8%	.	5.9%[46 µM]	-9.9%	?

Source: PubChem (National Center for Advancing Translational Sciences (NCATS))
